From PubChem
This is one part of a sample in which hits are shown more often than they occur.
Pf Dd2 growth – qHTS Primary assay for Inhibitors of Plasmodium falciparum Dd2 growth in vitro; P. falciparum Dd2 growth, SYBR Green, 72 h; Potency, µM (highest dose often 28.9 µM), usual class: inhibitors; actives 4.3% (n = 120,000); AID 1347417, 2020; active = well fitted inhibition curve with a large enough effect; note: nearly all actives have a fitted effect of over 65% in size
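Readout: SYBR Green fluorescence, 485 nm excitation, 535 nm emission, after ~16 h lysis at 37C. Before that, Dd2-infected red cells (2.5% hematocrit) grew 72 h with compound, 29 uM top final concentration.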
Hits are given with their value; n = inactive; [ ] = another dose, or the depositor's remark.

SMILES	Pf Dd2 growth
COc1ccc(C(=O)N2C[C@@H]3C[C@H](C2)c2c(NC(=O)Nc4ccccc4OC)ccc(=O)n2C3)cc1	n
CN(Cc1nc(-c2ccncc2)no1)C1CCC2(CCNCC2)CC1	n
CCOCc1nc(C2CCCN2S(=O)(=O)c2cccs2)no1 (configuration not stated)	n
COc1cc(OC)cc(-c2cc3nc(C)c(CCC(=O)Nc4ccc(C(C)=O)cc4)c(C)n3n2)c1	n
CN(C)C[C@@H]1CN(c2ncccn2)C[C@H]1NC(=O)c1cccc(Cl)c1	n
O=C(c1ccc2c(c1)OCO2)N1CCN(c2cc(-c3cccs3)[nH]n2)CC1	n
CCc1csc(CNC(=O)c2ccc(N3C[C@@H](C)O[C@@H](C)C3)nc2)n1	n
Cc1ccc(C(C)CCN2CCC(N3CCC(C(=O)NC4CC4)CC3)CC2)o1 (configuration not stated)	n
COc1ccc(C(=O)N[C@@H]2CN(S(C)(=O)=O)C[C@H]2CN(C)C)cc1OC	n
CC1=C[C@@H](CNS(C)(=O)=O)[C@H](C(C)C)C[C@H]1CC(=O)NC1CCCC1	n
COC(=O)CNC(=O)c1cc(C(C)(C)C)nc2c1cnn2C	n
COc1ccc(S(=O)(=O)N2[C@@H]3CC[C@H]2CC(NC(=O)c2ccc(F)cc2)C3)cc1 (some centres not stated)	n
CCOC(=O)N1CCC(NC(=O)c2cnn(-c3ccc(C)cc3)c2C2CCN(C(=O)OC(C)(C)C)CC2)CC1	11.2µM
Cc1cn2nc(C(=O)N3CCC(NC(=O)c4cccc(N(C)C)c4)CC3)cc2c(=O)[nH]1	n
COc1ccc(-c2cn3c(n2)sc2cc(C(=O)Nc4cccc(SC)c4)ccc23)cc1	n
COc1ccc(Cl)cc1Nc1ncnc2c1c(-c1ccccc1)cn2-c1ccccc1	n
Cc1ccc(NC(=O)C(=O)NCC(c2ccc3c(c2)OCO3)N2CCN(c3ccccc3)CC2)cc1 (configuration not stated)	n
CCNCc1ccc(-c2ccccc2)o1	n
CC(C)N(Cc1ccccc1)C(=O)CN1C(=O)CSc2ccc(S(=O)(=O)N3CCCC3)cc21	7.9µM
Cc1ccc(-c2onc(C)c2C)cc1S(=O)(=O)N1CCCCC1	n
Cc1cc(=O)[nH]c(NCCNc2nccc(-c3cccnc3)n2)n1	n
COc1ccc(-c2oc3ncn4nc(COc5c(C)cccc5C)nc4c3c2-c2ccc(OC)cc2)cc1	11µM
CCCCC(Sc1nc2cc3c(cc2c(=O)n1CCCC(=O)NCc1ccc(OC)cc1)OCO3)C(=O)OCC (configuration not stated)	7.94µM
CCCCN(C)C(=O)CC1CCN(c2ccnc(OC)n2)CC1	n
CSCC(=O)N1CCC2(CCN(Cc3cccc(F)c3)CC2)C(CO)C1 (configuration not stated)	n
SMILES	Pf Dd2 growth
COc1cccc(-c2cn3c(n2)sc2cc(C(=O)NCCC4=CCCCC4)ccc23)c1	n
C=CCCC(CN1CCOCC1)Oc1ccc(Cn2ccnc2)cn1 (configuration not stated)	n
O=C(O)c1ccc2c(c1)N(S(=O)(=O)c1ccccc1F)CC2	n
c1ccc(CN2C[C@H]3CCNC[C@H]32)cc1	n
Cc1cc(=O)n(CC(=O)Nc2ccc(Br)cc2F)c(N(C)Cc2ccccc2)n1	n
O=C(c1ccc2c(c1)OCO2)N1CC(c2noc(C3CCCN3CC3CC3)n2)C1 (configuration not stated)	5µM
COc1ccc(CN2CCc3nn(CC(C)C)c(=O)n3CC2)cc1Cn1ccnc1	n
Cn1cc(-c2ccncc2)cc1C(=O)NC1CCN(Cc2ccccc2)CC1	5µM
Cc1ccc(-c2cc3c(=O)n(CCNC(=O)Cc4ccccc4Cl)ccn3n2)c(C)c1	n
CCC1CN(C(=O)N2CCC(C(=O)NCCCc3ccccc3)CC2)c2cc(C)ccc2O1 (configuration not stated)	n
COCC(=O)N[C@H]1CC[C@]2(C)CC[C@@H](C(C)C(=O)NC3CC3)[C@H](O)[C@H]2[C@@H]1C (some centres not stated)	n
CCc1ccc(NC(=O)CSc2nc(-c3cccc(OC)c3)nc3c2Cc2c(CO)cnc(C)c2O3)cc1	3.55µM
O=C(Cn1c(-c2cccs2)cc2ccccc21)NCCCN1CCN(c2ccccc2F)CC1	8.9µM
CC(C)(C)c1[nH]nc2c1C(c1ccnc3ccccc13)CC(=O)N2 (configuration not stated)	n
CC(=O)N1CCN(c2nc3c(s2)CC(C(=O)NC2CCCCC2)CC3)CC1 (configuration not stated)	n
Cc1nn2c(c1-c1ccccc1C(C)C)N(Cc1ccc(C(=O)O)cc1)CCC2	n
COCC(=O)Nc1nc2c(s1)C[C@@H]1[C@](C)(CO)[C@H](O)CC[C@@]1(C)[C@@H]2CC(=O)NC(C)C	n
COc1cc(NC(=O)Cn2cccc2-c2nc(-c3ccc(OC)c(F)c3)no2)cc(OC)c1	n
Cn1cc(CN2C[C@H](C(=O)Nc3ccccc3)C[C@@H]2c2cccc(C(F)(F)F)c2)cn1	n
COc1ccc(-c2oc3ncn4nc(-c5cccc(C)c5)nc4c3c2-c2ccc(OC)cc2)cc1	n
O=C(c1cccc(Cl)c1)N1CCCC2(Cc3ccccc3NC2=O)C1 (configuration not stated)	n
COc1ccc(-c2nc3c(c(=O)[nH]2)CCN(S(=O)(=O)C2CC2)C3)cc1	n
COc1cccc(-c2nc3cnccn3c2NCCC(=O)NC2CCCCCC2)c1	n
